The supplement of paper PMC9135407
Where a name gives a salt, the structure may show the parent alone. In all, about 5,800 compounds went through this assay and about 620 (11%) showed activity. This is one part of a sample in which actives are shown more often than they occur. Unmarked numbers belong to inactive results.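 The calls were made as follows: active = score above a cut-off or among the top three wells of a plate; in these data no inactive exceeds 0.85.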

System: primary human hepatic stellate cells (donor 1)
Experiment: scaled lipid accumulation score (0 = DMSO-like, 1 = nortriptyline-like); higher = stronger HSC inactivation (lipid re-accumulation), active = hit call of the paper
Conditions: 48 h
[1] = library stock concentration: 1 mM
[2] = library stock concentration: 10 mM
[3] = library stock concentration: 80 uM
[4] = library stock concentration: 400 uM
[5] = library stock concentration: 2 mM
[6] = library stock concentration: 3.33 mM

## CCCCC[C@@H](O)/C=C/[C@H]1[C@H](C/C=C\CCCC(=O)O)[C@H](O)C[C@@H]1O [ent-Prostaglandin F2.alpha.]
[1]
  scaled lipid accumulation score: ≤ 0

## CCOC(=O)/C=C/[C@H](CC(C)C)NC(=O)[C@H](CO)NC(=O)[C@@H](NC(=O)c1cccc(O)c1C)C(C)C
[1]
  scaled lipid accumulation score: ≤ 0

## C[C@@H]1C(=O)NC2=Nc3cccc(Cl)c3CN21 [Quazinone]
[2]
  scaled lipid accumulation score: ≤ 0

## N=C1C=CC(=C(c2ccc(N)cc2)c2ccc(N)cc2)C=C1 [Pararosaniline pamoate]
Library stock concentration: 3 mM
  scaled lipid accumulation score: 0.375
[2]
  scaled lipid accumulation score: 0.435

## C=CC(=O)Nc1cccc(Nc2nc(NC3CCC(N(C)C)CC3)nc3c2ncn3C(C)C)c1 (configuration not stated)
[3]
  scaled lipid accumulation score: ≤ 0
[4]
  scaled lipid accumulation score: ≤ 0
[5]
  scaled lipid accumulation score: ≤ 0
[2]
  scaled lipid accumulation score: 0.782

## CCCCC[C@H](O)/C=C/[C@H]1C=CC(=O)[C@@H]1CCCCCCC(=O)OCC [Prostaglandin A1 ethyl ester]
[1]
  scaled lipid accumulation score: ≤ 0

## NC(N)=O
[2]
  scaled lipid accumulation score: ≤ 0
Library stock concentration: 33.3 mM
  scaled lipid accumulation score: ≤ 0

## CC/C=C\C/C=C\C/C=C\C/C=C\CCCCC(=O)O [Stearidonic Acid]
[1]
  scaled lipid accumulation score: ≤ 0

## C=C1C[C@H](O)[C@H](C/C=C\CCCC(=O)O)[C@H]1/C=C/C(=O)CCCCC [11-deoxy-11-methylene-15-keto Prostaglandin D2]
[1]
  scaled lipid accumulation score: ≤ 0

## COc1cc(C(=O)N2CCC(N3CCN(C)CC3)CC2)ccc1Nc1ncc2c(n1)N(C)c1ccccc1C(=O)N2C [listing 1 of 2 here]
[2]
  scaled lipid accumulation score: 0.929 (active)

## COc1cc(N2CCN(C)CC2)ccc1Nc1ncc2c(n1)N(C)c1ccccc1C(=O)N2C
[3]
  scaled lipid accumulation score: 0.087
[4]
  scaled lipid accumulation score: 0.062
[5]
  scaled lipid accumulation score: 0.241
[2]
  scaled lipid accumulation score: 0.703

## COc1cc(N2CCC(N)CC2)ccc1Nc1ncc(Cl)c(-c2c[nH]c3ccccc23)n1
[6]
  scaled lipid accumulation score: 0.146
[2]
  scaled lipid accumulation score: 0.238

## COc1cc(N2CCC(N3CCN(C)CC3)CC2)ccc1Nc1ncc(Cl)c(-c2c[nH]c3ccccc23)n1 [listing 1 of 2 here]
[5]
  scaled lipid accumulation score: 0.981 (active)
[2]
  scaled lipid accumulation score: 0.967 (active)

## COc1cc(N2CCC(N3CCN(C)CC3)CC2)ccc1Nc1ncc(Cl)c(-c2c[nH]c3ccccc23)n1 [listing 2 of 2 here]
[3]
  scaled lipid accumulation score: 0.057
[4]
  scaled lipid accumulation score: 0.358

## COc1cc(C(=O)N2CCC(N3CCN(C)CC3)CC2)ccc1Nc1ncc2c(n1)N(C)c1ccccc1C(=O)N2C [listing 2 of 2 here]
[3]
  scaled lipid accumulation score: ≤ 0
[4]
  scaled lipid accumulation score: 0.015
[5]
  scaled lipid accumulation score: 0.329

## CCCCCCCCCCCCCCC(F)C(=O)O (configuration not stated) [2-Fluoropalmitic acid]
[1]
  scaled lipid accumulation score: ≤ -0.021

## CCCCCCCCCCCCCCC(F)C(=O)O (configuration not stated) [2-Fluoropalmitic Acid]
[1]
  scaled lipid accumulation score: ≤ 0

## CCCCCC(=O)/C=C/[C@H]1[C@H](O)CC(=O)[C@@H]1C/C=C\CCCC(=O)O [15-keto Prostaglandin E2]
[1]
  scaled lipid accumulation score: ≤ 0

## CO[C@@H]1[C@@H](O[C@@H]2O[C@H](C)[C@@H](O[C@H]3C[C@@](C)(O)[C@@H](OC(=O)CC(C)C)[C@H](C)O3)[C@H](N(C)C)[C@H]2O)[C@@H](CC=O)C[C@@H](C)[C@@H](O)/C=C/C=C/C[C@@H](C)OC(=O)C[C@H]1O
[2]
  scaled lipid accumulation score: 0.014

## CCCCCC(O)C=CC1C(O)CC(O)C1CCCCCCC(=O)O (configuration not stated) [Prostaglandin  F1a]
[1]
  scaled lipid accumulation score: ≤ -0.021

## COc1cc(/C=C(\C#N)C(=O)Nc2nnc(C(F)(F)F)s2)ccc1OCc1ccc(C(F)(F)F)cc1C(F)(F)F
[2]
  scaled lipid accumulation score: ≤ 0

## O=c1cc(-c2ccc(O)cc2)oc2c([C@@H]3O[C@H](CO)[C@@H](O)[C@H](O)[C@H]3O)c(O)cc(O)c12 [Vitexin]
  scaled lipid accumulation score: ≤ 0

## CN(C)c1ccc2nc3ccc(=[N+](C)C)cc-3sc2c1 [Methylene blue]
Library stock concentration: 5.9 mM
  scaled lipid accumulation score: 0.252

## CCCCCCCC/C=C\CCCCCCCC(=O)c1nc2ncccc2o1 [Oleoyl Oxazolopyridine]
[1]
  scaled lipid accumulation score: 0.017

## CC(C)=CCC1=C(O)C(=O)c2ccccc2C1=O [Lapachol]
[2]
  scaled lipid accumulation score: ≤ 0

## CC1(C)C(=O)N=C2C1=C(O)C(=O)c1ccccc12
[2]
  scaled lipid accumulation score: 0.923 (active)

## O=C1c2ccccc2C(=O)c2c1ccc(O)c2O [Alizarin]
[6]
  scaled lipid accumulation score: ≤ 0
[2]
  scaled lipid accumulation score: ≤ 0

## Cc1ccc(/C=C2\CNC/C(=C\c3ccc(C)cc3)C2=O)cc1.Cl
[2]
  scaled lipid accumulation score: 1.43 (active)

## COc1ccc(/C=C2\COc3ccc(C)cc3C2=O)cc1O
[2]
  scaled lipid accumulation score: 0.275

## CC1(C)C=C(CN2C/C(=C\c3ccc(F)cc3)C(=O)/C(=C/c3ccc(F)cc3)C2)C(C)(C)N1O
[6]
  scaled lipid accumulation score: 0.264
[2]
  scaled lipid accumulation score: 0.694

## CN(C)CCSSCCNC(=O)C1CCN(C(=O)CSc2ccc(Cl)cc2)CC1
[6]
  scaled lipid accumulation score: ≤ -0.009
[2]
  scaled lipid accumulation score: ≤ 0

## CCCCC[C@H](O)/C=C/[C@@H]1[C@@H](C/C=C\CCCC(=O)NCCO)[C@@H](O)C[C@@H]1O [11.beta.-Prostaglandin F2.alpha. Ethanolamide]
[1]
  scaled lipid accumulation score: ≤ 0

## CCCCC/C=C\C/C=C\C/C=C\C=C\[C@@H](O)CCCC(=O)O
Library stock concentration: 100 uM
  scaled lipid accumulation score: ≤ -0.021

## CN(C)CCOc1cc(-c2cn[nH]c2)ccc1NC(=O)C1COc2ccccc2O1 (configuration not stated) [listing 1 of 2 here]
[2]
  scaled lipid accumulation score: 1.08 (active)

## O=C(Nc1ccc(-c2cn[nH]c2)cc1)C1COc2ccccc2O1 (configuration not stated) [Rho Kinase Inhibitor V]
[6]
  scaled lipid accumulation score: ≤ 0

## CN(C)CCOc1cc(-c2cn[nH]c2)ccc1NC(=O)C1COc2ccccc2O1 (configuration not stated) [listing 2 of 2 here]
[4]
  scaled lipid accumulation score: ≤ -0.005
[5]
  scaled lipid accumulation score: 0.383

## CCCCCCCCCCCCCCCCCC=CC(=O)O [.DELTA.2-cis Eicosenoic Acid]
[1]
  scaled lipid accumulation score: 0.011

## CCCCC/C=C\C/C=C\CC/C=C\CCCC(=O)OCC [Pinolenic Acid ethyl ester]
[1]
  scaled lipid accumulation score: ≤ 0

## CC[C@]1(O)C[C@H]2CN(CCc3c([nH]c4ccccc34)[C@@](C(=O)OC)(c3cc4c(cc3OC)N(C)[C@H]3[C@@](O)(C(N)=O)[C@H](O)[C@]5(CC)C=CCN6CC[C@]43[C@@H]65)C2)C1.O=S(=O)(O)O
Library stock concentration: 9.7 mM
  scaled lipid accumulation score: 1.52 (active)

## CCCCC[C@H](O)/C=C/[C@@H]1[C@H]2C/C(=C/CCCC(=O)O)C[C@H]2C[C@H]1O [Carbacyclin]
[1]
  scaled lipid accumulation score: ≤ -0.021

## N=C(N)c1ccc(N2CCN(C3CCN(CC(=O)O)CC3)CC2)cc1
[2]
  scaled lipid accumulation score: ≤ -0.006

## CCCCCCCCCCCCC/C=C/[C@@H](O)[C@H](CO)NC(=O)CCCCC [C-6 Ceramide]
[1]
  scaled lipid accumulation score: ≤ 0

## CCCCC/C=C\C/C=C\C/C=C\C/C=C\CCCCN1C(=O)C=CC1=O [N-Arachidonyl Maleimide]
[1]
  scaled lipid accumulation score: ≤ 0

## CCCCC[C@H](O)CC(=O)CCc1ccc(O)c(OC)c1 [6-Gingerol]
Library stock concentration: 17 mM
  scaled lipid accumulation score: ≤ -0.014

## Cc1c(-c2cnccn2)ssc1=S [Oltipraz]
Library stock concentration: 8.8 mM
  scaled lipid accumulation score: 0.01

## N[C@H](CO)C(=O)O [D-Serine]
[2]
  scaled lipid accumulation score: ≤ 0

## C(=C(/CC1)\CCN1C)(/c2c3cccc2)\c4c(cccc4)C=C3.Cl [Cyproheptadine hydrochloride]
[2]
  scaled lipid accumulation score: 0.933 (active)

## CN1CCC(=C2c3ccccc3CCc3cccnc32)CC1 [Azatadine dimaleate]
[6]
  scaled lipid accumulation score: 0.004
[2]
  scaled lipid accumulation score: 0.221

## Cl[H].CN1CC\C(=C(/c2c(cccc2)C=C3)\c(cccc4)c34)\CC1 [Cyproheptadine hydrochloride]
[2]
  scaled lipid accumulation score: 1.04 (active)

## CN1CCC(=C2c3ccccc3Sc3ccccc32)CC1 [Pimethixene maleate]
  scaled lipid accumulation score: 0.65
[2]
  scaled lipid accumulation score: 0.656

## Cl.C(=C(\CCN(C)C1)/C1)(/c2c(cccc2)C=C3)\c4c3cccc4 [Cyproheptadine hydrochloride]
  scaled lipid accumulation score: 0.968 (active)

## CN1CCC(=C2c3ccccc3C=Cc3ccccc32)CC1 [Cyproheptadine]
Library stock concentration: 7 mM
  scaled lipid accumulation score: 0.351

## CN1CCC(=C2c3ccccc3C=Cc3ccccc32)CC1
[2]
  scaled lipid accumulation score: 1.32 (active)

## CN1CCC(=C2c3ccccc3CCc3cccnc32)CC1
[2]
  scaled lipid accumulation score: 0.464

## CN1CCC(=C2c3ccccc3C=Cc3ccccc32)CC1 [Cyproheptadine HCl]
[6]
  scaled lipid accumulation score: 0.629
[2]
  scaled lipid accumulation score: 0.63

## CN1CCC(=C2c3ccccc3C=Cc3ccccc32)CC1 [Cyproheptadine hydrochloride]
Library stock concentration: 6.2 mM
  scaled lipid accumulation score: 0.686

## C#C[C@]1(OC(C)=O)CC[C@H]2[C@@H]3CCC4=CC(=NO)CC[C@@H]4[C@H]3CC[C@@]21CC (mixture of isomers) [Norgestimate]
Library stock concentration: 5.4 mM
  scaled lipid accumulation score: ≤ 0

## CC1COCCN1c1cc(C2(S(C)(=O)=O)CC2)nc(-c2cccc3[nH]ccc23)n1 (configuration not stated)
[6]
  scaled lipid accumulation score: ≤ 0
[2]
  scaled lipid accumulation score: ≤ -0.001

## CCCCC(F)(F)[C@@]1(O)CC[C@H]2[C@@H](CC(=O)[C@@H]2CCCCCCC(=O)O)O1 [Lubiprostone]
[6]
  scaled lipid accumulation score: ≤ 0
[2]
  scaled lipid accumulation score: ≤ 0

## CCCCC/C=C\C/C=C\CCCCCCCC(=O)OCC(O)CO (configuration not stated) [1-Linoleoyl Glycerol]
[1]
  scaled lipid accumulation score: ≤ 0

## C=C1C[C@H](O)[C@H](C/C=C\CCCC(=O)O)[C@H]1/C=C/[C@@H](O)CCCCC [11-deoxy-11-methylene Prostaglandin D2]
[1]
  scaled lipid accumulation score: ≤ 0

## CCC(C)C(COC(Cc1ccccc1)C(=O)NC(CCS(C)(=O)=O)C(=O)OC(C)C)NCC(N)CS (configuration not stated)
Library stock concentration: 7.9 mM
  scaled lipid accumulation score: 0.195

## CC(C)(C)CC(C)(C)c1cc(Cc2cc(C(C)(C)CC(C)(C)C)cc(-n3nc4ccccc4n3)c2O)c(O)c(-n2nc3ccccc3n2)c1
[2]
  scaled lipid accumulation score: ≤ 0

## CCCCC[C@@H](O)[C@H]1C(=O)O[C@H](C)[C@@H](O)/C=C/C=C/C=C/C=C/C=C(\C)[C@@H](O)C[C@H](O)C[C@H](O)C[C@H](O)C[C@H](O)C[C@H](O)C[C@@H]1O [Filipin]
Library stock concentration: 3.1 mM
  scaled lipid accumulation score: 0.029

## CCCCC[C@@H](O)[C@H]1C(=O)O[C@H](C)[C@@H](O)/C=C/C=C/C=C/C=C/C=C(\C)[C@@H](O)C[C@H](O)C[C@H](O)C[C@H](O)C[C@H](O)C[C@H](O)C[C@@H]1O [Filipin III]
[1]
  scaled lipid accumulation score: 0.021
